From the supplement of paper PMC10681739

target: T1, ETS1 (UniProt P14921); assay: TF binding intensity (PBM fluorescence), negative control probe (arbitrary fluorescence units); higher = stronger binding
T1 sequence: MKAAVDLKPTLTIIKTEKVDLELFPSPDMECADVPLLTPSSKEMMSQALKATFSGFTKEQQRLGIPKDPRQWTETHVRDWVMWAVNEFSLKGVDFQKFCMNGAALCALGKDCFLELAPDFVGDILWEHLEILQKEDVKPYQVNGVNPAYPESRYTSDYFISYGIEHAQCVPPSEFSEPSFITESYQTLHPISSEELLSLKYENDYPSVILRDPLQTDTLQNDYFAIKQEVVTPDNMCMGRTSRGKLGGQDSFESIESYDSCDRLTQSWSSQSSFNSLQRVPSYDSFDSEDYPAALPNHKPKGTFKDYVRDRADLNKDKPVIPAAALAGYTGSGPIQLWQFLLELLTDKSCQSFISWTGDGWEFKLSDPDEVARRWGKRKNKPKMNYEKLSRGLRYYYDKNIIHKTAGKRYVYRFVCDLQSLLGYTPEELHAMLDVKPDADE
Experimental: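 gcPBM negative-control 36-bp genomic probes lacking TF binding sites. Each was incubated with recombinant human ETS1 or RUNX1 alone and detected by antibody fluorescence. Values are medians over replicate spots (4 spots for the ETS1-RUNX1 arrays, 3 for the ETS1-ETS1 array). The probes sit in constant array flanks that are not printed.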

Compared with “GTCCCCTCAAGGACCCCCAGTGCAGGTGAAAAACTG (protein concentration 10 nM)”, “CTATAGTATGTCAAAACCACAAAGACAATGTGCAGC (protein concentration 1 nM)” is higher in TF binding intensity: 174 for the first, 466 for the second.

First: GGCGGCGCCGGCGGCTGCGGGGTTATCTCCGCGGCC (protein concentration 10 nM)
Second: TCTCTCTGCTCTGTGAACTCTAGCTGTCTTGGCTTC (protein concentration 10 nM)
The TF binding intensity of the first is lower: 107 for the first, 142 for the second.

First: CCCAATCTGTAACAACCCACATCTGTTCCTTATTTG (protein concentration 1 nM)
Second: CCGACACTCCATGAGTTAGTTCAGTCCTCTGACACC (protein concentration 10 nM)
The TF binding intensity of the first is higher: 466 for the first, 150 for the second.

Compared with “GTTAAGTACCTGAATGAGCACTGGACCAGAGCCGGG (protein concentration 10 nM)”, “CACCTCCTAAACAAAGCCGCATAGGTGATGGTGATG (protein concentration 1 nM)” is higher in TF binding intensity: 106 for the first, 463 for the second.

First: GGGGCCTCGAAGGTCCTCCTGGACTGCAAGAGAGGA (protein concentration 10 nM)
Second: TCAGCCTGAGAGCTATGTGGGTGAATAAAAATAAAA (protein concentration 1 nM)
The TF binding intensity of the first is lower: 131 for the first, 499 for the second.

Compared with “CAACCTAACTATAATGCAAATAGGGATTCTTTTTCT (protein concentration 10 nM)”, “AGGCATAACAGAAAAACCTCAACTTAAATAGTGCTG (protein concentration 1 nM)” is higher in TF binding intensity: 88.5 for the first, 626 for the second.

Compared with “ATGTTTTCGGTTCTTAGGACCCAGGTGCTCACCACA (protein concentration 10 nM)”, “TAACAGGGAGATAAAACGGGTGAGAGCCCCCTAGGA (protein concentration 10 nM)” is lower in TF binding intensity: 106 for the first, 103 for the second.

First: GCAAAGCGGGCGAGTGGCCTGGAGAGAGGGAGCAGC (protein concentration 10 nM)
Second: TCCTCAAAATTAAGGTGCGGTGCCAGGCGCAGTGGC (protein concentration 1 nM)
The TF binding intensity of the first is lower: 150 for the first, 374 for the second.

First: AGTTTTTTGTTTTGAGCCGCAGTCTCGCTCTGTCGC (protein concentration 1 nM)
Second: GCAGCTCTAGTTTCTACCACACCAATGGGAGGGATC (protein concentration 1 nM)
The TF binding intensity of the first is higher: 351 for the first, 320 for the second.

“TTTCAGAGGGAAAAGAATTTTGCCGTTCGCGTTCGA (protein concentration 10 nM)” and “TAGAAACCGTGTTTTAAATTTAACACTGGTAAGATG (protein concentration 10 nM)” are the same in TF binding intensity: 113 for the first, 113 for the second.

Compared with “CAGAAGTTATAATAATTAATGATATCATTCAGTGTG (protein concentration 10 nM)”, “AGCGGGAGGGAGGCCAGGGAAGGCTGCTGGGGGTCG (protein concentration 10 nM)” is higher in TF binding intensity: 118 for the first, 142 for the second.

First: AGGTGCACGATGGGTGGGGAGCTGCTCAGGGCACTG (protein concentration 10 nM)
Second: CTCCACGACCCTGAAACTAGAACAAGACCTCTCCTC (protein concentration 10 nM)
The TF binding intensity of the first is lower: 112 for the first, 165 for the second.

First: CCAGTGCCCTTGAAATGAAATGGGACTTGCAAGGAG (protein concentration 10 nM)
Second: CTCTGCCCAGTTGGTTGTGGCTCTTCATTACTGTGG (protein concentration 1 nM)
The TF binding intensity of the first is lower: 121 for the first, 512 for the second.

First: AAAGGCAGATCTCCAAATCTCCAGGCCTGCTCGTTG (protein concentration 10 nM)
Second: ATTTCTTGAGAAATCTGTGGTTATTATTTAACTCTT (protein concentration 1 nM)
The TF binding intensity of the first is lower: 96.1 for the first, 461 for the second.

Going from “CCCTGAGGTCTATCTTGCTGCAAATTGAATGCCTGC (protein concentration 10 nM)” to “GCTCGCCTACCCACTGATTGCCAGTGTCCTGGGTGA (protein concentration 10 nM)”, the TF binding intensity falls from 120 to 107.

First: GTTCCAGGCATTGTACTGAGGGGAGGCCCTCCTGTG (protein concentration 10 nM)
Second: CTGGGCCATTAACCTCAGCAGAAAAATGCTTTTTGC (protein concentration 10 nM)
The TF binding intensity of the first is higher: 109 for the first, 97.6 for the second.

Compared with “CAGAGGGGGCCTCTGGGGCAGCGGTGCTGGGAGCGG (protein concentration 10 nM)”, “TTTCTGTTTTGTTTTATTTTGTTTGTTTTTATTCTG (protein concentration 10 nM)” is higher in TF binding intensity: 109 for the first, 128 for the second.

Compared with “AGGCCTCTGCTCTCCTGGAGCTCATGACAAGTAAAC (protein concentration 10 nM)”, “AAATTTATCTGAGTCCAAAATCTCTCCCTTCAACCT (protein concentration 10 nM)” is higher in TF binding intensity: 118 for the first, 119 for the second.

Compared with “GCCCTCTGCGGGGCAACAGCACGAGGCATTACCCCT (protein concentration 10 nM)”, “CCGGCTGTCTCCTGCACCCAGGTAAGCAGCGGCGCT (protein concentration 10 nM)” is higher in TF binding intensity: 107 for the first, 108 for the second.

Compared with “TAAGATCCACTGGCTTGAAATTCTTGCTGCCAGCAC (protein concentration 10 nM)”, “TTTTTCTTTTAATTTTTCTTTTTTATTCTATTTTTT (protein concentration 10 nM)” is lower in TF binding intensity: 130 for the first, 117 for the second.
